RE007 growth inh: less growth of the S. pombe RE007 Vpr strain. actives 0.21% (n = 360,000). Potency, µM (titrated, usually from 92.2 µM), hits mostly inhibitors. S. pombe RE007 Vpr strain, BacTiter-Glo ATP luminescence, 24 h; active = well fitted falling curve with a large enough effect; inconclusive = small, poorly fitted or top-dose-only effect; inactive = no such curve, though single readings can be large or run the other way; also: nearly all actives have a fitted effect of over 50% in size
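Fission yeast strain RE007, carrying one chromosomally integrated HIV-1 vpr copy, was seeded at OD 0.01 in PMG+AL medium with 23 nL pinned compound. After 24 h at 30 °C and 99% humidity, viability was read by BacTiter-Glo luminescence.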
AmpC no deterg: blocks E. coli AmpC beta-lactamase in detergent-free assay | AmpC nitrocefin hydrolysis, absorbance 480 nm, 0.0001% Triton | Potency, µM (series often up to 57.1 µM), usual class: inhibitors | actives 0.52% (n = 330,000) | AID 485341; also: nearly all actives have a fitted effect of over 20% in size
Target sequence (P00811 whole entry, looked up): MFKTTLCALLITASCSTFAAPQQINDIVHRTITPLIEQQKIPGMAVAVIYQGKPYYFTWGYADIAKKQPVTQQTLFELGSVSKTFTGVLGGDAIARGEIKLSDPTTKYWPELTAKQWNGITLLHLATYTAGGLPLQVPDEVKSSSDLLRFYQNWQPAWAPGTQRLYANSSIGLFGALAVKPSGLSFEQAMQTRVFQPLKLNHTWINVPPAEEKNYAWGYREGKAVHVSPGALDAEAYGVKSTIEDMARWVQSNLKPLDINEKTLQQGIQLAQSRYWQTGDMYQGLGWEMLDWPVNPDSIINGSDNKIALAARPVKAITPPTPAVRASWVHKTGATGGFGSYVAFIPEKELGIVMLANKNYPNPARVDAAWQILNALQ
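AmpC (5.3 nM in the dispensed reagent) in 20 mM phosphate pH 7.0 with 0.01% (detergent screen) or 0.0001% Triton X-100 was preincubated with compounds for 15 min at room temperature. Nitrocefin was then added from an 800 uM solution, and hydrolysis was followed at 480 nm.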
AmpC detergent: blocks E. coli AmpC beta-lactamase in detergent assay | Potency, µM (series often up to 114 µM), usual class: inhibitors | actives 0.041% (n = 370,000) | P00811 | AmpC hydrolysis of nitrocefin, absorbance 480 nm, 0.01% Triton; also: nearly all actives have a fitted effect of over 25% in size
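AmpC (5.3 nM in the dispensed reagent) in 20 mM phosphate pH 7.0 with 0.01% (detergent screen) or 0.0001% Triton X-100 was preincubated with compounds for 15 min at room temperature. Nitrocefin was then added from an 800 uM solution, and hydrolysis was followed at 480 nm.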
AMA1-RON2 inh: disrupts binding of P. falciparum AMA1 to RON2 | AlphaScreen AMA1-biotinylated RON2 peptide binding | Potency, µM (top dose mostly 58.2 µM), hits mostly inhibitors | actives 0.2% (n = 360,000); also: nearly all actives have a fitted effect of over 45% in size
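AMA1 (3D7) with his tag at 25 nM final met compounds first, then biotinylated RON2 peptide at 25 nM; detection used donor plus acceptor beads, 10 µg/mL apiece, read by AlphaScreen after 30 min at room temperature.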
Hits are given with their value; [ ] = dose if it differs, or a comment. Compounds with a hit are over-represented: about 0.79% of the library has one in this group of screens. Unless noted, calls follow the shape of the dose curve; as a rule, active = well fitted curve in the direction sought with a large enough effect; inconclusive = small, poorly fitted or top-dose-only effect, or another doubt; inactive = no such curve, though single readings can be large; an effect the other way counts as inactive or inconclusive.

What do the screens show for `CCc1ccc2nc(N(CCN(CC)CC)C(=O)c3cccs3)sc2c1`?
AmpC detergent: inactive

Results for Cc1noc(C)c1S(=O)(=O)N1CCN(Cc2ccc3c(c2)OCO3)CC1 ?
RE007 growth inh: inactive; AmpC no deterg: 7.1µM; AmpC detergent: inactive; AMA1-RON2 inh: inactive

What do the screens show for `Cc1ccc(Nc2nnc(SCC(=O)c3ccc(O)cc3O)s2)cc1`?
RE007 growth inh: inactive; AmpC no deterg: 11µM; AmpC detergent: inactive; AMA1-RON2 inh: inactive

What do the screens show for `COc1ccc(-n2c(Cc3cccn3C)nnc2SCC(=O)N2CCOCC2)cc1`?
RE007 growth inh: inactive; AmpC no deterg: inactive; AmpC detergent: inconclusive; AMA1-RON2 inh: inactive

What do the screens show for `O=C(Nc1ccc2nc(SCc3ccccc3)sc2c1)c1ccccc1F`?
AmpC detergent: inactive

What do the screens show for `COc1ccccc1OCc1ccc(C(=O)NCc2ccco2)o1`?
RE007 growth inh: inactive; AmpC no deterg: 0.28µM; AmpC detergent: inactive; AMA1-RON2 inh: inactive

Results for COc1cc(/C=N/NC(=O)c2ccc(F)cc2)ccc1OC(=O)c1ccco1 ?
RE007 growth inh: inactive; AmpC no deterg: 10µM; AmpC detergent: inactive; AMA1-RON2 inh: inactive

Results for Cc1ccc(N2C(=O)CSC23C(=O)N(CC(=O)NCc2ccccc2)c2ccccc23)cc1 (configuration not stated) ?
AmpC detergent: inactive

Results for COc1cc(C(=O)Nc2ccc3oc(-c4ccc(C)c(Br)c4)nc3c2)cc(OC)c1OC ?
AmpC detergent: inactive

What do the screens show for `CC(=O)Nc1cccc(N2C(=O)CC(N3CCC(C(=O)N4CCCCC4)CC3)C2=O)c1` (configuration not stated)?
RE007 growth inh: inactive; AmpC no deterg: inactive; AmpC detergent: inconclusive; AMA1-RON2 inh: inactive

What do the screens show for `CC(NC(=O)C1CCN(C(=O)c2ccc(-n3ccc4ccccc43)s2)CC1)c1ccccc1` (configuration not stated)?
AmpC detergent: inactive

How did O=c1[nH]c2c(s1)C(c1ccc(O)cc1)C1C3CCC(C3)C1S2 (configuration not stated) do in these assays?
RE007 growth inh: inactive; AmpC no deterg: 45µM; AmpC detergent: inactive; AMA1-RON2 inh: inactive

What do the screens show for `COc1ccc(OC)c(C2C(C(N)=O)=C(C)Nc3nc(CCCO)nn32)c1` (configuration not stated)?
RE007 growth inh: inactive; AmpC no deterg: 1.6µM; AmpC detergent: inconclusive; AMA1-RON2 inh: inactive

How did CCCCNC(=O)Cn1nc(N2CCN(c3ccccc3OC)CC2)ccc1=O do in these assays?
AmpC detergent: inactive

Results for Cc1cccc(NC(=S)N/N=C/c2c[nH]c3ccccc23)c1 ?
RE007 growth inh: inactive; AmpC no deterg: 15.8µM; AmpC detergent: inactive; AMA1-RON2 inh: inactive[11.6 µM]

Results for CCOC(=O)C1CCN(Cc2ccc(O)c3ncccc23)CC1 ?
RE007 growth inh: inactive; AmpC no deterg: inactive; AmpC detergent: inactive; AMA1-RON2 inh: 9.47µM

Results for COc1cc(/C=N/NC(=O)c2ccc(-n3cccc3)cc2)ccc1O ?
RE007 growth inh: inactive; AmpC no deterg: 14µM; AmpC detergent: inactive; AMA1-RON2 inh: inactive

Results for CCOC(=O)N1CCN(c2ncnc3nc[nH]c23)CC1 ?
RE007 growth inh: inactive; AmpC no deterg: 45µM; AmpC detergent: inconclusive; AMA1-RON2 inh: inactive

How did COC(=O)c1ccccc1NC(=O)Cn1cnc2sc(C)c(S(=O)(=O)N3CCC(C)CC3)c2c1=O do in these assays?
AmpC detergent: inactive

What do the screens show for `CCOC(=O)N1CCN(c2ncnc3c2cnn3-c2ccc(Cl)cc2)CC1`?
AmpC no deterg: 6.3µM; AmpC detergent: inactive

What do the screens show for `Cc1ccc(C(=O)Nc2ccc(C(=O)N/N=C/c3c[nH]c4ccccc34)cc2)cc1`?
RE007 growth inh: inactive; AmpC no deterg: inactive; AmpC detergent: inconclusive; AMA1-RON2 inh: inactive

What do the screens show for `O=C(NCC(c1ccco1)N1CCc2ccccc21)C(=O)Nc1ccccc1` (configuration not stated)?
RE007 growth inh: inactive; AmpC no deterg: 10µM; AmpC detergent: inconclusive; AMA1-RON2 inh: inactive

How did CCOC(=O)C1=C(C)N(C[C@@H]2CC[C@@H](Cc3ccc(-c4ccccc4)cc3)O2)C(=O)NC1c1ccc(SCc2ccco2)c([N+](=O)[O-])c1 (some centres not stated) do in these assays?
RE007 growth inh: inactive; AmpC no deterg: 7.9µM; AMA1-RON2 inh: inactive

Results for COc1cccc(C2C=C(c3ccc(C)cc3)Nc3c(C(=O)Nc4ccc(F)cc4)cnn32)c1OC (configuration not stated) ?
AmpC detergent: inactive

How did CCN(CC)CCNC(=O)c1ccc(CSc2nc3ccncc3n2Cc2cccc(F)c2)cc1 do in these assays?
AmpC detergent: inactive

How did CCOC(=O)C1=C(CS(=O)(=O)c2ccc(C)c(C)c2)NC(=O)NC1c1ccccc1OCC (configuration not stated) do in these assays?
AmpC detergent: inactive

How did CCCN(CCC)c1nc(Cl)nc(NCc2ccco2)n1 do in these assays?
RE007 growth inh: inactive; AmpC no deterg: 0.16µM; AmpC detergent: inactive; AMA1-RON2 inh: inactive

How did CCN1CCN(c2ncnc3c2cnn3-c2ccc(Cl)cc2)CC1 do in these assays?
RE007 growth inh: inactive; AmpC no deterg: inactive; AmpC detergent: inactive; AMA1-RON2 inh: inactive

What do the screens show for `CC(C)C1C(=O)N(Cc2cn(CCC3OCCCO3)nn2)CCS(=O)(=O)N1Cc1ccc(-c2cccc(N(C)C)c2)cc1` (configuration not stated)?
RE007 growth inh: inactive; AMA1-RON2 inh: inactive

How did CCCC1N=C2c3ccccc3N=C(SCC(=O)NCCc3ccc(Cl)cc3)N2C1=O (configuration not stated) do in these assays?
AmpC detergent: inactive

Results for C(=NN1CCCCCC1)c1ccccc1 ?
RE007 growth inh: inactive; AMA1-RON2 inh: inactive

How did O=C(COc1ccc2ccccc2c1)Nc1ccc(S(=O)(=O)N2CCCCCC2)cc1 do in these assays?
RE007 growth inh: inactive; AmpC no deterg: 18µM; AmpC detergent: inactive; AMA1-RON2 inh: inactive

What do the screens show for `CCN1CCN(C(c2cccs2)C(C)NC(=O)NC2CCCCC2)CC1` (configuration not stated)?
RE007 growth inh: inactive; AmpC no deterg: 45µM; AmpC detergent: inconclusive; AMA1-RON2 inh: inactive

How did CN(C)/C=C/c1onc(-c2c(Cl)cccc2Cl)c1C#N do in these assays?
RE007 growth inh: inactive; AmpC no deterg: inactive; AmpC detergent: inactive; AMA1-RON2 inh: inactive

How did CC(C)c1ccc(-c2noc(SCC(=O)N3CCCCC3C)n2)cc1 (configuration not stated) do in these assays?
AmpC detergent: inactive

How did CCCN(CCC)C1CC(=O)N(Cc2ccccc2)C1=O (configuration not stated) do in these assays?
RE007 growth inh: 14µM; AmpC no deterg: inactive; AmpC detergent: inconclusive; AMA1-RON2 inh: inactive

Results for COc1ccc(OC)c(C2C(C(=O)Nc3ccc(F)cc3)=C(C)Nc3nc(CCCO)nn32)c1 (configuration not stated) ?
RE007 growth inh: inactive; AmpC no deterg: 8.9µM; AmpC detergent: inactive; AMA1-RON2 inh: inactive

How did O=C1CC(C(=O)Nc2ccccc2)C2(CCCC2)O1 (configuration not stated) do in these assays?
RE007 growth inh: inactive; AmpC no deterg: inactive; AmpC detergent: inconclusive; AMA1-RON2 inh: inactive

What do the screens show for `Clc1ccc(/C=N/Nc2nnc(Cl)c3ccccc23)cc1`?
RE007 growth inh: inactive; AmpC no deterg: inactive; AmpC detergent: inconclusive; AMA1-RON2 inh: inactive

From PubChem
